# In the library only some 2.3% were active in any assay of this set; here they are far more common.
# CHRM1 agonist = human M1 muscarinic receptor agonists, primary screen, Fluo-8 calcium fluorescence, CHO-K1 cells, HTS | Muscarinic acetylcholine receptor M1 (Homo sapiens), P11229 | AID 588814, 2011 | 0.33% of 360,000 active | CHO-K1 hM1, agonist mode; 0% DMSO, 100% acetylcholine EC100 | activation, % at 3 µM;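 active means activation above the run's mean compound activation plus 3 SD, cut at about 16% in these data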;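 further: peak over basal fluorescence ratio within a 140 s kinetic read after compound addition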
# Target sequence (P11229 whole entry, looked up): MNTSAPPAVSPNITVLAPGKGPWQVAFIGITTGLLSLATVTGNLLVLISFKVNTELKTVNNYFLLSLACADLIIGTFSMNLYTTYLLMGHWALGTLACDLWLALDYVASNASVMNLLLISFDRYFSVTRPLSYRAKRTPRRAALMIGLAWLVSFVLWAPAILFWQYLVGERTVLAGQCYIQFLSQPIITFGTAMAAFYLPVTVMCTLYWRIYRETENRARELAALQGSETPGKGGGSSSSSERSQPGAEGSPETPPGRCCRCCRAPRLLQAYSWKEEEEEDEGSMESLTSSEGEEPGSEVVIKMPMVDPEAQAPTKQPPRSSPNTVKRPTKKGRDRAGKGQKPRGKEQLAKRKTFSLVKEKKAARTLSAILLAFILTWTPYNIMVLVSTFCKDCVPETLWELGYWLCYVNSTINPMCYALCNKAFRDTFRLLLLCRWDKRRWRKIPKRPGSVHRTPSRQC
# CHRM1 PAM = human M1 muscarinic receptor positive allosteric modulators, primary screen, CHO-K1 cells, Fluo-8 calcium fluorescence, 1536-well; activation, % at 3 µM; 0.088% of 360,000 active; Muscarinic acetylcholine receptor M1 (Homo sapiens), P11229; AID 588819, 2011; CHO-K1 hM1, ACh EC20; 0% = ACh EC20, 100% = maximal ACh; in the data active means activation above about 19%, passing the limit was not always enough
# CHO-K1 Ca antag = counter-screen for M1 antagonists: effect in parental CHO-K1 cells | ATP-induced calcium, Fluo-8 fluorescence | 0.6% of 360,000 active | AID 602250 | inhibition, % at 3 µM;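 active means inhibition above a per-plate cutoff, the plate's mean sample inhibition plus 3 SD, cut at about 24% in these data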
# CHO-K1 Ca ag = counter-screen for M1 agonists: effect in parental CHO-K1 cells; Fluo-8 calcium fluorescence; scaled to maximal ATP response, vehicle zero; 0.48% of 360,000 active; AID 602248, 2012; activation, % at 3 µM; in the data active means activation above about 15%;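 further: untransfected CHO-K1 host cells lacking M1 receptor as counterscreen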
# M1 PAM parental = nonselective calcium activators in parental CHO-K1 cells, primary screen, counter-screen for M1 PAM project, cell-based, Fluo-8 calcium fluorescence, full deck, 1536-well | ATP EC20; 0% at ATP EC20, 100% at ATP max | activation, % at 3 µM | 0.02% of 360,000 active;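 active means activation above the run cutoff, the mean activation of all test compounds plus 3 SD, cut at about 40% in these data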;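 further: peak over basal fluorescence ratio in a 140 s read after ATP addition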
# M1 antag = human M1 muscarinic receptor antagonists, primary screen, CHO-K1 cells, Fluo-8 calcium fluorescence, 1536-well; Muscarinic acetylcholine receptor M1 (Homo sapiens), P11229; CHO-K1 hM1, ACh EC80 antagonist; inhibition, % at 3 µM; 1.3% of 360,000 active;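 active means percent inhibition above its own plate's cutoff, namely the mean of that plate's compound wells plus 3 SD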;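 further: peak over basal fluorescence ratio during 140 s after agonist addition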
# Numbers stand for hits; i = inactive.
SMILES,CHRM1 agonist,CHRM1 PAM,CHO-K1 Ca antag,CHO-K1 Ca ag,M1 PAM parental,M1 antag
CCOC(=O)c1[nH]c2ccc(C(=O)OC)cc2c1C(=O)OCC,i,i,25,i,i,i
CC1CCCN(CC(=O)Nc2cc(S(=O)(=O)N3CCOCC3)ccc2N2CCCC2)C1 (configuration not stated),i,i,i,i,i,38
O=c1oc2cc(O)ccc2cc1-c1nc2ccccc2o1,53.8,i,i,31.2,i,i
Cc1cc(CN(C)C(=O)c2cc(COc3ccc4ncccc4c3)on2)on1,i,i,i,i,i,i
CCCOc1ccc(CNC(=O)CCC(=O)n2ncc3cc(C)ccc32)cc1,i,i,i,i,i,i
COc1cc(/C=N/N(C)C)cc(Br)c1O,i,23,i,i,i,i
COc1ccc(CCNC(=O)c2ccc(CS(=O)(=O)Cc3ccc(C)cc3)o2)cc1OC,i,i,i,15,i,i
Cn1c(CCN2CCOCC2)nc2cc(NC(=O)COc3ccccc3)ccc21,i,i,26,i,i,i
CCCN(C(=O)CSc1nc(C2CC2)n(-c2ccccc2)n1)C1CCS(=O)(=O)C1 (configuration not stated),i,i,i,i,i,i
O=C1c2nccnc2C(=O)N1c1ccc(F)cc1,i,i,i,i,i,i
CCOC(=O)CCNC(=O)N1CCC(CCC(=O)NCc2ccc(F)cc2)CC1,i,i,i,i,i,i
Nc1nonc1-n1nnc(C(=O)N/N=C/c2ccoc2)c1-c1ccccc1,16,i,i,i,i,i
C#CC[N+]1(CC#Cc2ccccc2)CCCCC1,i,i,i,i,i,i
CC(=O)N1CCN(C(=O)CNC(=O)c2ccc(C)s2)CC1,i,i,i,i,i,i
CN1CCN(C(=O)N2c3ccccc3C=Cc3ccccc32)CC1,i,i,i,i,i,94
CCN(CC)c1c(C)nc2ccc(C(=O)N3CCN(C(=O)c4ccco4)CC3)cn12,i,i,i,i,i,i
Nc1c(C(=O)C2CC2)sc2nc(-c3cccs3)cc(C(F)(F)F)c12,19.0,i,i,i,i,i
N#Cc1c(NC(=O)c2ccc(-c3ccccc3[N+](=O)[O-])o2)sc2c1CCCC2,i,i,28,i,i,i
Cc1cc(NC(=O)CS(=O)(=O)c2cn(Cc3cccc(C(F)(F)F)c3)c3ccccc23)no1,18,i,i,i,i,i
CCSc1nsc(NC(=O)Nc2ccccc2F)n1,i,i,i,i,i,i
O=C(CC(c1ccc(F)cc1)c1ccco1)N1CCOCC1 (configuration not stated),i,28.0,i,i,i,i
COc1ccc(S(N)(=O)=O)cc1C(=O)OCCCOc1ccc(F)cc1,i,i,i,18,i,i
CCOC(=O)C1(CC2CC2)CCN(Cc2ccc(OC)cc2F)CC1,i,i,i,i,i,28
Cc1ccccc1N1C(=O)C2ON(c3ccccc3)C(c3ccco3)C2C1=O (configuration not stated),i,i,i,16,i,i
COC1=CC(C)C2CC3OC(O)CC4C(C)=C(OC)C(=O)C(C2(C)C1=O)C34C (configuration not stated),i,i,i,i,i,i
SMILES,CHRM1 agonist,CHRM1 PAM,CHO-K1 Ca antag,CHO-K1 Ca ag,M1 PAM parental,M1 antag
COC(=O)c1cc(Br)c(N)cc1OC,i,i,i,i,i,i
CC(C)(C)Nc1nc2nonc2nc1NC(C)(C)C,i,i,i,16,i,i
COC(/C(=N/O)c1ccc(Cl)cc1)c1ccccc1 (configuration not stated),i,i,31,i,i,47
Cc1ccc(S(=O)(=O)ON=C2CCN(S(=O)(=O)c3ccccc3)CC2)cc1,i,i,i,i,i,i
NC(=O)c1ccsc1NC(=O)COC(=O)CCc1ccccc1,i,i,i,16,i,i
c1ccc(CN2CCN(C(c3ccccc3)c3nnnn3Cc3ccccc3)CC2)cc1 (configuration not stated),i,i,i,i,i,i
CCC(c1nnc(SCC(=O)NCCc2ccc(Cl)cc2Cl)o1)N(C)C (configuration not stated),i,i,i,i,i,i
C(#Cc1ccccc1)C[N+]1(CC#Cc2ccccc2)CCCCC1,i,i,i,i,i,60
C[C@@H]1CN([C@@H](C)CO)C(=O)CCCn2nncc2CO[C@H]1CN(C)S(=O)(=O)c1ccccc1F,i,i,i,i,i,i
COc1cccc(OC)c1C(=O)Nn1c(-c2cccs2)nc2ccccc2c1=O,i,i,i,i,i,i
Cc1ccc(CNC(=O)CSc2ncc(C(=O)Nc3ccccc3)c(=O)n2C)cc1,i,i,i,i,i,i
Cc1ccc(CCNC(=O)c2sc3nc4n(c(=O)c3c2C)CCC4)cc1,i,i,i,i,i,i
COC(=O)CCC(=O)OC1(C)C(=O)C=C2C=C(C3CC3)N(CCCCO)C=C2C1=O (configuration not stated),i,i,i,i,i,i
COc1ccc(CNC(=O)C(c2ccc(C)o2)N(Cc2cccs2)C(=O)Cc2cccs2)cc1 (configuration not stated),i,i,i,i,i,40.3
Fc1ccc(N2CCN(C3=Nc4cccc5cccc3c45)CC2)cc1,i,i,i,i,i,87.9
Cc1ccc(C(=O)Nc2cccnc2N2CCN(C)CC2)cc1,i,i,i,i,i,i
O=C(O)CC(C(=O)OC1CCCCC1)N1CCOCC1 (configuration not stated),i,i,31,i,i,i
Cc1[nH]nc2c1/C(=N\O)CC(C)(C)C2,i,i,i,i,i,i
Cc1cc(C)c(OCC(=O)OCC(=O)NCc2cccs2)c(C)c1,i,i,i,i,i,i
O=C(COC(=O)c1ccc(Br)o1)Nc1ccc2c(c1)OCCO2,i,27,i,i,i,i
O=[N+]([O-])c1c(Nc2ccc(O)cc2)cc(Cl)c2nonc12,i,i,44.5,i,i,41.5
Nc1nc(N2CCCCC2)nc2ccccc12,i,i,i,i,i,i
COc1ccc(-c2nc(S(=O)(=O)c3ccccc3)c(N3CCN(C)CC3)o2)cc1,i,i,i,i,i,i
CN1/C(=C\C(=O)c2ccco2)C(C)(C)c2ccccc21,i,i,38.8,i,i,31.0

# Screening data: PubChem BioAssay, The Scripps Research Institute Molecular Screening Center
